Experimental findings from PubChem BioAssay (NCI) are described below.

Common to all, as to test: NCI-60 one-dose screen, 48 h (100 = growth as untreated, 0 = no growth, -100 = all killed)
Holding throughout (details): 10 µM unless noted

The subject of assay [1] is HCT-15 colon.
Assay [2] concerns HT29 colon.
Assay [3] concerns SNB-75 CNS.
Assay [4] has as its system SNB-19 CNS.
Assay [5] has as its system U251 CNS.
In assay [6] the test system is PC-3 prostate.
Assay [7] deals with SK-MEL-5 melanoma.
Assay [8] has as its system UACC-62 melanoma.
Assay [9] deals with LOX IMVI melanoma.
Assay [10] relates to SK-MEL-28 melanoma.
The subject of assay [11] is SK-MEL-2 melanoma.
Assay [12] relates to EKVX NSCLC.
The test system of assay [13] is SN12C renal.
Assay [14] relates to UO-31 renal.
In assay [15] the test system is TK-10 renal.
Assay [16] concerns ACHN renal.
The subject of assay [17] is CAKI-1 renal.
In assay [18] the test system is A498 renal.
Assay [19] has as its system CCRF-CEM leukemia.
Assay [20] has as its system MOLT-4 leukemia.

About 83,000 compounds went through this panel and 20% of them were active in at least one assay; those are over-represented in the sample as a whole.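 Single-concentration screen, 48 h exposure, 96-well plates. Endpoint: percent growth. Below 10 = active.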 Values without a mark were called inactive. The source made the active and inactive calls.

Turning to `COc1ccc(C(c2cc(OC)c(OC)c(OC)c2)n2ccnc2)cc1O` (stereo not given), the growth in [1] is 7.7% (active); in assay [2] it was 5.94% (active); in [3], 56.7%; in assay [4], 30.5%; in assay [5], 15.5%; in assay [6], 20.7%. For the same compound, the growth in assay [7] was -12.9% (active); in [8], 36.5%; in assay [9] it was 25.7%; in assay [10], 62.9%; in assay [11], 43.5%; in assay [12], 30.2%. Further, the growth is 37.6% in assay [13]; 62% in assay [14]; 52.9% in [15]; 42.4% in assay [16]; 41.3% in assay [17]; 8.04% (active) in assay [18]. For the same compound, the growth is 6.97% (active) in assay [19] and 14% in assay [20].

On to `COc1ccc(Cn2cc(C(=O)Nc3cccnc3Nc3ccccc3)nn2)cc1`, for which the growth in assay [1] was 94.8%; in assay [2] it was 106%; in assay [3], 89.2%; in [4] it was 93.3%; in [5], 99.5%; in assay [6], 91%. Moreover, the growth in [7] was 90.2%; in [8], 83.2%; in assay [9] it was 92%; in assay [10], 113%; in assay [11], 107%; in assay [12] it was 92.8%. For the same compound, the growth in assay [13] is 86.5%; in assay [14] it was 70.9%; in assay [15] it was 95.1%; in assay [16], 105%; in assay [17] it was 88.4%; in assay [18], 117%. Further, the results for the growth in assay [19] and in assay [20] were 108% and 93.5%, respectively.

For the compound `Cc1ccc(-c2nc3nc(-c4ccc(F)cc4)nc(N4CCCNCC4)c3o2)cc1`, the growth in [1] was -84.5% (active); in assay [2], -81.6% (active); in assay [3], -96% (active); in [4], -94.4% (active); in assay [5], -93.2% (active); in assay [6], -85.2% (active). Further, the growth in assay [7] was -87.4% (active); in [8] it was -82.3% (active); in assay [9], -88.6% (active); in [10], -93.8% (active); in assay [11] it was -61.2% (active); in assay [12], -75.6% (active). The growth in assay [13] is -91.2% (active); in assay [14] it was -88.5% (active); in [15], -93.8% (active); in assay [16], -99.3% (active); in assay [17] it was -95.4% (active); in assay [18], 77.5%. The results for the growth in assay [19] and in assay [20] were -77.7% (active) and -61.1% (active), respectively.

Turning to `CCCN1C(=O)/C(=c2\sc3n(c2=O)NC2C(N=3)N(CC)C(=O)N2CC)c2ccccc21` (stereo not given), the growth in assay [1] is 24.6%; in assay [2] it was 13.5%; in [3] it was 12.9%; in assay [4], 40.2%; in [5], 29.9%; in [6] it was 42.5%. In addition, the growth is 41.8% in [7]; 31.8% in assay [8]; 38.8% in assay [9]; 54.5% in [10]; 68.6% in assay [11]; 55.7% in [12]. For the same compound, the growth in [13] is 38.1%; in assay [14] it was 46.7%; in [15], 86%; in [16], 47.5%; in assay [17], 40.7%; in [18], 29%. For the same compound, the growth was 25.1% in assay [19] and 38% in assay [20].

Regarding `Cc1ccc(-c2nc3nc(-c4ccccc4)nc(N4CCCNCC4)c3o2)cc1`, the growth is -81.5% (active) in assay [1]; -86.1% (active) in assay [2]; -59.8% (active) in assay [3]; 25.9% in assay [4]; -84.9% (active) in [5]; -88.9% (active) in assay [6]. For the same compound, the growth in assay [7] is -57.3% (active); in [8] it was -81.4% (active); in assay [9], -89.8% (active); in [10], -89.3% (active); in assay [11], -2.85% (active); in assay [12], 39%. Moreover, the growth in [13] was -87.9% (active); in [14], -98.1% (active); in [15], -60% (active); in assay [16], -98.9% (active); in assay [17] it was -9.04% (active); in assay [18], 98.4%. The results for the growth in assay [19] and in assay [20] were -75.8% (active) and -68.1% (active), respectively.

In the case of `O=S(=O)(Nc1cc(Sc2cccc3cccnc23)c(O)c2ccccc12)c1ccc(F)cc1`, the growth in assay [1] is -42.9% (active); in [2], -40.9% (active); in [3], 63.8%; in assay [4], 42.1%; in assay [5] it was 5.35% (active); in assay [6] it was 17%. The growth was -40.2% (active) in [7]; -26.9% (active) in assay [8]; -60.7% (active) in [9]; -16.2% (active) in [10]; 1.64% (active) in [11]; 37.1% in assay [12]. The growth in assay [13] was -15% (active); in assay [14], -11.2% (active); in assay [15], 17.1%; in assay [16], 0.351% (active); in assay [17], 11.9%; in assay [18] it was 70.4%. Besides, the growth in assay [19] was 5.42% (active); in [20] it was -18.4% (active).

Consider `Cc1[nH]c(C(=O)Nc2nc3ccc(NC(=O)CCN)cc3s2)c(Cl)c1Cl`, for which the growth in assay [1] was 83.2%; in assay [2] it was 88.9%; in [3], 81.6%; in assay [4], 78.6%; in assay [5], 47.1%; in assay [6], 65.5%. In addition, the growth in [7] is 83.8%; in assay [8], 44.4%; in assay [9], 19.7%; in assay [10] it was 97.8%; in assay [11], 96.4%; in assay [12], 76.3%. The growth in assay [13] is 65.4%; in assay [14], 80.4%; in [15] it was 113%; in assay [16] it was 43.2%; in [17], 31.5%; in assay [18], 65.3%. Besides, the growth in assay [19] was 15.3%; in assay [20], 12.9%.
